Compound activity deposited in PubChem by several laboratories.
Only some compounds are listed: those with a hit (about 1.5% of all), similar ones and a draw of the others.
Vc quorum ag – inducers of Vibrio cholerae quorum light production without autoinducers, primary screen, BH1578 luxS cqsA deficient, single point; V. cholerae BH1578 lux reporter, luminescence, 6 h; activation, % at 18.7 µM; hit rate 0.16% among 350,000; AID 588436, 2011; in the data active = activation mostly above about 9.7%, no sharp cut-off
PrPC surface inh – inhibitors of human cell surface prion protein PrPC, primary screen, cell-based, TR-FRET; inhibition, % at 13.8 µM; TR-FRET read-out; hit rate 0.43% among 370,000; in the data active = inhibition above about 24%
DUSP3 inh – VHR1 phosphatase inhibitors, primary screen, biochemical, absorbance, uHTS. Dual specificity protein phosphatase 3 (Homo sapiens), P51452. recombinant VHR phosphatase, pNPP absorbance. inhibition, % at 13.3 µM. hit rate 0.52% among 290,000. AID 1654, 2009; in the data active = inhibition above about 50%
Target sequence (P51452 whole entry, looked up): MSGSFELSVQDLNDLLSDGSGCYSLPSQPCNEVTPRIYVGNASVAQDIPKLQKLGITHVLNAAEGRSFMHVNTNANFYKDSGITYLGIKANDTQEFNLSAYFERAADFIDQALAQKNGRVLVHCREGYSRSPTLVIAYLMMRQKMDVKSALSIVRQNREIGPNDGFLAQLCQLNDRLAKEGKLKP
SSB-PriA inh – inhibitors of Klebsiella pneumoniae PriA binding to SSB C-terminal tail, primary screen, biochemical, AlphaScreen | AlphaScreen SSBct-PriA binding, biotinylated peptide | inhibition, % at 33 µM | hit rate 0.6% among 430,000 | AID 1272365, 2023; in the data active = inhibition mostly above about 37%, no sharp cut-off; inactive = mostly below about 20%
TcdB inh – TcdB glycohydrolase inhibitors, primary screen, biochemical, single point, plate reader; Toxin B (Clostridioides difficile), P18177; hit rate 0.24% among 350,000; TcdB glycohydrolase enzymatic assay; inhibition, % at 9.99 µM; AID 652162, 2013; in the data active = inhibition above about 10%
CCHF vOTU inh – CCHFV vOTU protease inhibitors, primary screen, biochemical, Pep-AMC substrate, fluorescence. inhibition, % at 11.5 µM. hit rate 0.55% among 370,000. AID 651958, 2012; in the data active = inhibition above about 30%
Hits are given with their value; - = inactive; . = not tested or not shown; + = active, no number; ! = a repeat was not active.

SMILES	Vc quorum ag	PrPC surface inh	DUSP3 inh	SSB-PriA inh	TcdB inh	CCHF vOTU inh
Cc1cc(SCCC(=O)O)nc2ccccc12	-	-	-	-	.	-
Cn1c(=O)c(N)c2c3c(c(Br)ccc31)C(=O)c1ccccc1-2	-	-	-	42	-	-
CCOc1cc(C(=O)NCc2ccc(C)cc2)ccc1OCC(=O)N1CCOCC1	-	-	51	-	-	-
COc1ccc(Br)c(C(=O)N2CCC(Cn3ccnc3C)CC2)c1	.	.	.	-	.	.
NCCn1ncc2c(N3CCN(c4ccc(F)cc4)CC3)ncnc21	.	.	.	-	.	.
COc1ccc(Nc2cc(C)nc(Nc3ccc(NS(=O)(=O)c4cc(C(C)(C)C)ccc4OC)cc3)n2)cc1	.	.	.	43.0	.	.
CC1Cc2ccccc2N1C(=O)c1ccc(N2CCCC2)c([N+](=O)[O-])c1 (stereo not drawn)	-	-	-	46	-	-
Cc1occc1-c1nc2s/c(=C\c3cn(-c4ccccc4)nc3-c3ccc(Cl)cc3)c(=O)n2n1	.	.	.	-	.	.
CCOc1ccc(NC(=O)C(CC(=O)O)Cc2ccccc2)cc1 (stereo not drawn)	-	-	-	-	-	-
COc1ccc(NC(=O)Cn2nc(-c3ccco3)c3sc(N4CCCCC4)nc3c2=O)cc1OC	.	.	.	-	.	.
CCOC(=O)N1CCN(C(=O)C(=O)Nc2ccc3nc4n(c(=O)c3c2)CCCCC4)CC1	-	-	-	104.2	-	-
Nc1ccc2nc(-c3ccccn3)[nH]c2c1	-	-	-	96.1	.	-
C=COC(=O)CSc1nc(-c2cccs2)ccc1C#N	-	-	-	-	-	-
Cc1cc(C)n(-c2ccc(NN=C(C#N)C#N)cc2)n1	-	-	-	-	-	-
Cc1noc(C)c1C(=O)N1CCS[C@H](c2ccccc2F)CC1	.	.	.	-	.	.
COc1ccc(N2CCN(C(=O)c3ccc(S(=O)(=O)N4CCOCC4)cc3)CC2)cc1	-	-	51.2	-	.	-
COc1ccc(Cl)cc1C(=O)NCc1cc(C)nc(N(C)C)n1	.	.	.	-	.	.
COC(=O)c1ccc(NC(=O)CN2CCN(c3ccccc3C)CC2)cc1	-	-	-	-	-	-
Cc1ccc(CNc2cc(C)nc(-n3nc(C)cc3C)n2)cc1	.	.	.	-	.	.
COc1cc(/C=N/NC(=O)CC#N)ccc1OCc1ccccc1	.	.	.	+	.	.
O=C(Cc1ccc(F)cc1)Nc1ccc(SCC(=O)N2CCCC2)nn1	.	.	.	-	.	.
CCN1/C(=C\C=C\c2sc3ccccc3[n+]2CC)Sc2ccccc21	.	.	.	56	.	.
CCOC(=O)c1cc2c(ccn2C)n1Cc1cc(C)ccc1C	-	-	-	41	.	-
CC1(c2ccc(Cl)cc2)NC(=O)N(CC(=O)N2CCc3ccccc32)C1=O (stereo not drawn)	-	-	.	-	-	-
CC(C)n1cnc2c(oc3ccccc32)c1=O	-	-	-	-	-	-
SMILES	Vc quorum ag	PrPC surface inh	DUSP3 inh	SSB-PriA inh	TcdB inh	CCHF vOTU inh
OCCOCc1ccc(O)c2ncccc12	.	.	.	140	.	.
Oc1ccc(C=NNc2nc(N3CCCC3)nc(N3CCCC3)n2)cc1O	.	.	.	-	.	.
O=C(C[C@@H]1C[C@H]2c3cc(NC(=O)Nc4ccccc4)ccc3O[C@H]2[C@H](CO)O1)NCc1ccccc1	.	.	.	.	12	.
COc1cc2c(cc1OC)CN(C(=O)C1CCN(c3cc(-n4cncn4)ncn3)CC1)CC2	.	.	.	-	.	.
C=CCNC(=S)NNC(=O)c1ccccn1	.	.	.	148	.	.
Cc1ccc(Nc2c([N+](=O)[O-])cc(C(=O)N3CC(=O)Nc4ccccc43)cc2[N+](=O)[O-])c(C)c1	-	-	-	43	.	-
CC(=O)Nc1nc(C)c(Oc2ccc(Cl)cc2Cl)c(=O)[nH]1	17	-	-	-	.	-
CC(C)c1nc(-c2ccc(N3CCN(C(=O)Cc4cn(C)c5ccccc45)CC3)nc2)no1	.	.	.	61	.	.
CC(Oc1ccccc1)C(=O)N(CCC1=CCCCC1)c1c(N)n(Cc2ccccc2)c(=O)[nH]c1=O (stereo not drawn)	23.3	-	-	-	-	-
CNC(=O)c1ccsc1NC(=O)c1cc(OC)c(OC)c(OC)c1	.	.	.	-	.	.
Cc1cc(C(=O)CSc2nnnn2-c2ccccc2)c(C)n1-c1ccccc1	.	.	.	-	.	.
O=C(NC1CCSC1=O)c1ccc(Cl)cc1 (stereo not drawn)	-	.	52	-	-	.
O=C(c1ccc[nH]c1=O)N1CCC(n2c(=O)[nH]c3ccccc3c2=O)CC1	.	.	.	-	.	.
O=C(Nc1nnc(-c2ccco2)o1)C1CC(=O)N(c2ccccc2)C1 (stereo not drawn)	.	.	.	65.0	.	.
COC(=O)c1sccc1NC(=O)COc1ccc(F)cc1Cl	-	-	57.4	-	-	-
O=C(Nc1ccc2oc(=O)ccc2c1)c1ccc(-c2cccc([N+](=O)[O-])c2)o1	-	-	58.5	-	-	-
S=C(NCc1ccccn1)Nc1cccc(Cl)c1	.	-	-	-	.	-
COc1cc(C=NNc2nncn2N)ccc1OC(C)=O	.	.	.	-	.	.
Cc1noc(C)c1C(=O)Nc1cccc2ncccc12	-	-	53.3	-	-	-
Nc1ccc2nc(-c3cccs3)[nH]c2c1	-	-	-	-	12.6	-
Cc1cc(=O)[nH]c(NN=Cc2ccccc2C(F)(F)F)n1	.	.	.	-	.	.
O=C(NC1CCN(S(=O)(=O)c2ccc(F)cc2)CC1)c1ccc(F)cc1	-	-	56	-	-	-
CN(CCc1cnn(C)c1)Cc1cn(C)nc1-c1ccc2c(c1)OCCO2	-	-	52.5	-	-	-
CCCc1nnsc1C(=O)Nc1sc2c(c1-c1nc(C)no1)CCOC2	.	.	.	-	.	.
CC1=NN(c2ccc(C(F)(F)F)cn2)C(=O)C1	-	-	-	44.8	-	-
SMILES	Vc quorum ag	PrPC surface inh	DUSP3 inh	SSB-PriA inh	TcdB inh	CCHF vOTU inh
Cc1c(N)cncc1C(=O)O	.	.	.	-	.	.
O=C(N/N=C/c1c[nH]c2ccccc12)c1ccccc1Cl	-	-	57.3	.	-	-
Cc1ccc(OCCCCn2cnc3ccccc32)c(C)c1	-	-	55	-	.	-
CCC(=O)Nc1ccc2c(c1)OC[C@@H](C)N(C(=O)NC(C)C)C[C@H](C)[C@H](OC)CN(C)C2=O	.	.	.	.	15	.
Nc1ccc(CNC(=O)c2cc3cc(Cl)ccc3nc2N)cc1	.	-	.	.	-	-
O=S(=O)(NCc1nn(C2CCCC2)c2c1CCCC2)c1ccccc1F	.	.	.	-	.	.
